Screening data (PubChem)
BoNT-F LC inh: inhibitors of Botulinum neurotoxin F light chain protease | Multiplex microsphere protease cleavage assay, flow cytometry | inhibition, % at 10 µM | 0.22% of 360,000 active | AID 588497; in the data active = inhibition above about 35%, passing the limit was not always enough; inconclusive = no clear call, values can overlap the other calls; note: plate controls were buffer without enzyme for full effect and enzyme alone for no effect
Autofluor counter: counter-screen for toxin protease inhibitors: compound fluorescence; fluorescence intensity (test concentration not listed); compound autofluorescence counterscreen, microsphere flow cytometry; hits give high values; 3.1% of 360,000 active; in the data active = fluorescence intensity above about 16000; inconclusive = no clear call, values can overlap the other calls
Anthrax LF inh2: anthrax lethal factor protease inhibition | 0.12% of 360,000 active | AID 588501 | P15917 | multiplex microsphere protease cleavage assay, LF | inhibition, % at 10 µM; note: plate controls were buffer without enzyme for full effect and enzyme alone for no effect
Target sequence (P15917 whole entry, looked up): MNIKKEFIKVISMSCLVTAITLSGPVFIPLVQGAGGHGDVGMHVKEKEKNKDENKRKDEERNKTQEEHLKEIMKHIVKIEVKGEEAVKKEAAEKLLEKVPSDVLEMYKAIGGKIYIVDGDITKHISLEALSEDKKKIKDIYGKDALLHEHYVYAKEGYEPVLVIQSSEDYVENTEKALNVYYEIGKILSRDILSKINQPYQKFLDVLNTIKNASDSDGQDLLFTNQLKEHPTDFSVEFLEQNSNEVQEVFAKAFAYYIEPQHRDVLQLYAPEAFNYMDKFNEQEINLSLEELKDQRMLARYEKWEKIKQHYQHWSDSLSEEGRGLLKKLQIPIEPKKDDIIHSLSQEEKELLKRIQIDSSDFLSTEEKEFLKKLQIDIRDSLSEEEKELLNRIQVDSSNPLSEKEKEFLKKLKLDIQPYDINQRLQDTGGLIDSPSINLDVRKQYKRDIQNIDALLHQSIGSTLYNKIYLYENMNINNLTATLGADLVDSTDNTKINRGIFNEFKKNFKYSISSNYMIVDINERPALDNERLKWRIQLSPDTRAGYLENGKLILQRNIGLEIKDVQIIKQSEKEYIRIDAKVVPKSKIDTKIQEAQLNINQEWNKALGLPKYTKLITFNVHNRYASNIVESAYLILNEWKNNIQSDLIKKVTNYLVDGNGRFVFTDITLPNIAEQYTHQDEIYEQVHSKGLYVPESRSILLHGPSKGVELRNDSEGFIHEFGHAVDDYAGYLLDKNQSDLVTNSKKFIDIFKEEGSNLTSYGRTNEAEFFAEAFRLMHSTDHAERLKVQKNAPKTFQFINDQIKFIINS
Mtb FBA inh: inhibitors of M. tuberculosis fructose-bisphosphate aldolase; purified M. tuberculosis FBA, fluorescence read-out; inhibition, % at 1 µM; 2.3% of 360,000 active; AID 588726; in the data active = inhibition above about 27%;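 note: 0% = vehicle and 100% = reference inhibitor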
BoNT-A LC inh2: blocks Botulinum neurotoxin A light chain protease; inhibition, % at 10 µM; AID 588499; 0.17% of 360,000 active; multiplex microsphere protease substrate cleavage, flow cytometry; note: plate controls were buffer without enzyme for full effect and enzyme alone for no effect
GDH-TPI inh: inhibits GDH-TPI coupling enzymes, artifact for Mtb FBA screen. GDH-TPI coupled enzyme counterscreen, NADH absorbance. inhibition, % at 4.8 µM. 1.2% of 360,000 active; in the data active = inhibition above about 30%;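 note: 0% = DMSO wells and 100% = wells lacking the enzyme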
* marks the source's active call; other numbers are inactive results; ? = inconclusive; . = no result shown; + = active, no number. An excerpt weighted towards active compounds, which were near 6.7% of everything screened. Cut-off read from the data, not from the text of the source, unless noted: active = inhibition above about 30%; inconclusive = no clear call, values can overlap the other calls; inactive = below that.

SMILES	BoNT-F LC inh	Autofluor counter	Anthrax LF inh2	Mtb FBA inh	BoNT-A LC inh2	GDH-TPI inh
COc1ccc(CC2C(=O)OC(C)(C)OC2=O)cc1	0	4044	-4	3	1	16
CN(CCOc1ccc(Cl)cc1)c1ccc(S(=O)(=O)N2CCCCC2)cn1	-6	24914*	-4	-1	?	6
CC(C)Nc1nc(NC(C)C)nc(N(C)C(N)=O)n1	2	19916*	-1	0	2	-15
CN(Cc1ccccc1)C(=O)CN1C(=O)c2ccccc2C1=O	-3	3400	26	0	-3	9
Cc1cccc(C(C)C)c1NC(=O)CN1C(=O)NC(Cc2ccccc2)C1=O (stereo unspecified)	-13	?	1	0	-3	0
CCOC(=O)c1ccc(N)cc1	-10	5449	-2	-1	-1	0
CC(C)C(OC(=O)c1ccco1)C(=O)NC1CCCC1 (stereo unspecified)	9	5241	-1	0	2	-5
Fc1ccc(C2=CC(c3ccco3)n3ncnc3N2)cc1 (stereo unspecified)	-5	2244	0	113*	0	19
Nc1c(S(=O)(=O)c2cccs2)c2nc3ccccc3nc2n1Cc1ccc2c(c1)OCO2	0	5245	-4	7	2	10
O=c1cc(-c2c(F)c(F)c(F)c(F)c2F)oc2ccccc12	-14	13309	-4	0	-1	1
Cc1ccc2nc(NC(=O)C3CC(=O)N(Cc4ccco4)C3)sc2c1 (stereo unspecified)	-5	2000	0	-3	0	7
O=C(Nc1ccnn1C1CCN(C/C=C/c2ccccc2)CC1)C1CCCC1	3	6255	-1	6	2	-2
CSc1ccccc1NC(=O)COc1ccc(S(=O)(=O)N2CCCC2)cc1	-6	22225*	0	-2	-3	-8
COc1ccccc1-c1nc(C#N)c(NCc2ccc(F)cc2)o1	4	3037	0	113*	0	14
O=C(NN=Cc1ccc(N(CCCl)CCCl)cc1)c1cc(=O)[nH]c(=O)[nH]1	-3	3789	-8	-3	0	50*
O=C(O)c1ccccc1NS(=O)(=O)c1ccc(NN=Cc2ccccc2F)c([N+](=O)[O-])c1	2	2962	-4	-1	0	32*
CC(/C=N/NC(=O)Cc1cccn1C)=C\c1ccco1	-6	22954*	-7	-2	?	40*
Cc1c(O)c(CN(C)C)cc2c1oc(=O)c1ccccc12	2	5478	2	1	0	20
CCN(CC)CCn1c(SCC(=O)Nc2cccc(OC)c2)nc2c(sc3ccccc32)c1=O	-6	3495	-2	14	-1	6
Cc1ccc(N=Cc2ccc(N(C)C)cc2)cc1C	0	4390	-10	-1	-1	23
CN1CCN(c2ccc(-c3cccc4nccn34)cn2)CC1	-1	3037	-2	+	0	30
CCn1c(=O)n(CCc2ccccc2)c(=O)c2c3c(sc21)CCCC3	2	22638*	-2	-6	2	5
CCN(CC(=O)Nc1c(F)cccc1F)C(=O)CCc1nc2cc(S(=O)(=O)N(C)C)ccc2n1CC	0	5366	2	-3	-2	-9
c1ccc(-c2oc3ncnc(NCCCn4ccnc4)c3c2-c2ccccc2)cc1	-7	5736	-11	51*	-1	6
CCOC(=O)c1cc(NC(=O)C2C3CCC(O3)C2C(=O)O)cc(C(=O)OCC)c1 (stereo unspecified)	0	23079*	2	18	-1	5
SMILES	BoNT-F LC inh	Autofluor counter	Anthrax LF inh2	Mtb FBA inh	BoNT-A LC inh2	GDH-TPI inh
Nc1ccc(C(=O)C(=O)c2ccc(N)cc2)cc1	?	4245	-8	1	-5	38*
CCOc1ccccc1NC(=O)NC(C)c1ccc2c(c1)OCO2 (stereo unspecified)	10	5918	0	1	-2	2
CCCCNCC1C(Oc2ccc(Cl)cc2)C(=O)N1c1ccccc1C (stereo unspecified)	-12	2358	-1	-3	0	7
CCOC(=O)c1cccc(S(=O)(=O)N(CCO)Cc2cc3cc(OC)c(OC)cc3[nH]c2=O)c1	-1	24123*	3	1	-1	27
O=C(CC(NC(=O)c1ccccc1Cl)c1ccccc1)Nc1ccc2c(c1)OCO2 (stereo unspecified)	0	20052*	0	0	1	-7
Cn1c(Cc2ccccc2)nnc1SCC(=O)c1ccc(Br)s1	-4	23767*	-3	2	-2	8
CCOC(=O)NC(Nc1nnc(SCC)s1)(C(F)(F)F)C(F)(F)F	-9	4249	3	-3	-1	3
CCC(C)/C(C)=N/NC(=O)C1COc2ccccc2O1 (stereo unspecified)	1	2566	0	1	0	3
Oc1ccc(/C=N/Nc2nc(N3CCCC3)nc(N3CCCC3)n2)cc1O	-2	3318	8	0	0	16
Cc1ccc(C2CC(=O)Nc3sc(C(N)=O)c(N)c32)cc1 (stereo unspecified)	0	21762*	-1	2	1	22
CCOc1ccc(C(=O)CCC(=O)NNC(=O)CCN2CCN(c3ccccc3)CC2)cc1	-6	3495	-3	-4	0	-18
COc1cc2cc(C(N)=O)c(N)nc2cc1OC	1	3001	-2	+	2	-2
Cc1nc(NC(=S)NC(=O)c2ccccc2)sc1C(=O)N(C)C	1	21936*	-3	-2	1	6
O=C(NCCN1C(=O)S/C(=C\c2ccccc2F)C1=O)C1=COCCO1	.	.	.	3	.	42*
Cc1cc(C)c2c(c1)C1(OCCO1)C(=O)N2	-10	3819	-9	0	-2	-4
N#Cc1ccc(C2=NC(C(F)(F)F)(C(F)(F)F)c3c(n(Cc4ccco4)c(=O)[nH]c3=O)N2)cc1	-1	23851*	-2	0	-1	6
O=c1sc(Nc2ccccc2)nc2ccsc12	0	19370*	-5	0	?	9
Cc1ccc[n+](CC(=O)Nc2cccc([N+](=O)[O-])c2)c1	0	2573	0	2	1	1
CCOC(=O)c1nn(-c2ccccc2)c(=O)cc1SC(C)C	2	11481	-1	4	0	-11
CCn1c(NCCCO)nc2c(c1=O)C(C)(CC)Cc1ccccc1-2 (stereo unspecified)	-6	5646	-5	155*	-1	19
CC(C)C1CC2=C(C(=O)OC(C)(C)O2)C(c2ccc(Cl)cc2)O1 (stereo unspecified)	0	5432	0	-2	0	.
O=C(CN(Cc1ccccc1)S(=O)(=O)c1ccc2c(c1)OCCO2)N/N=C/c1cccc(Br)c1	-10	2038	-1	-1	0	9
S=c1nccc(-c2ccc3c(c2)CCO3)[nH]1	?	?	-23	4	-33	49*
Cc1cc(NC(=O)CCC(=O)N(c2ccccc2)C(C(=O)NC2CCCC2)c2ccccc2)no1 (stereo unspecified)	-4	4365	-2	6	0	-6
CCNC(=O)CC1SC(=Nc2cccc(Cl)c2C)N(C)C1=O (stereo unspecified)	-1	16300*	-2	-1	1	4
